The text below walks through data of PubChem BioAssay (NCI).

This is part of a sample that, as a whole, favours compounds with a hit. Of some 83,000 tested, about 20% had one in any assay.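 Negative percent growth values reflect cell death: -40 means 40% of the cells present at the start died, and -100 means all died.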 A number with no mark means an inactive call. Calls of active or inactive are those of the source. How the source made its calls: active means growth percent below 10; inactive means the rest.

Common to all, as to test: NCI-60 one-dose screen, 48 h (100 = growth as untreated, 0 = no growth, -100 = all killed)
Common to all, as to details: 10 µM unless noted

Test [1] concerns NCI-H226 lung.
In test [2] the test system is NCI-H322M lung.
Test [3] has as its system HOP-62 NSCLC.
The test system of test [4] is NCI-H460 lung.
Test [5] concerns HOP-92 NSCLC.
Test [6] relates to NCI-H522 lung.
Test [7] relates to A549/ATCC NSCLC.
For test [8], the system named is 786-0 renal.
Test [9] deals with COLO 205 colon.

`C/C(=N/NC(=O)Cn1c2ccccc2c2ccncc21)c1cccs1`: the growth in [1] was 89.3%; in test [2] it was 109%; in [3], 100%; in [4] it was 94.6%; in [5], 92%; in [6], 85.6%. Moreover, the growth in test [7] was 84.7%; in test [8], 100%; in test [9], 105%.
Turning to `O=C(Cn1c2ccccc2c2ccncc21)N/N=C\c1ccc2ccccc2c1`, the growth in [1] is 31.9%; in test [2] it was 39.1%; in test [4], 5.42% (active); in [5] it was -7.39% (active); in test [6], 38%; in test [7] it was -10.1% (active). Moreover, the growth was -3.98% (active) in test [8] and 31.6% in test [9].
As to `COc1ccc(-c2c(C#N)cnc(N)c2-c2nc3cc(C)c(C)cc3[nH]2)cc1`, the growth in test [1] is 99.3%; in test [2], 38.2%; in test [3], 57%; in test [4], 36%; in [5], 68%; in [6] it was 45.6%. The figures for the growth in test [7], in test [8] and in [9] were 27.2%, 25.8% and 68.7%, respectively.
On to `Clc1ccc(CN2COc3c(ccc4cccnc34)C2)cc1Cl`, for which the growth in test [1] was -11.5% (active); in test [2], 12.3%; in test [3] it was -2.68% (active); in [4] it was -26.2% (active); in [5] it was -9.87% (active); in test [6] it was -56.7% (active). The growth is -4.93% (active) in [7], -63.3% (active) in test [8] and 12% in test [9].
In the case of `CCC1S/C(=N\N=C(/C)c2cccs2)N(c2ccccc2)C1=O` (centres undefined), the growth was 136% in test [1]; 109% in [2]; 65.4% in test [3]; 112% in test [4]; 85.1% in [5]; 82.2% in test [6]. The growth in [7] is 89.5%; in [8] it was 86.2%; in test [9], 114%.
With `COc1cc(Nc2ncccc2C(=O)Nc2nc3ccc(F)cc3s2)cc(OC)c1OC`, the growth in [1] was 57.2%; in test [2], 90.8%; in test [4], 74.1%; in [5] it was 45.1%; in test [6] it was 50.6%; in test [7], 65.6%. In addition, the growth in [8] was 22.9%; in [9], 118%.
Take `O=S(=O)(Nc1cccc2cc(OS(=O)(=O)c3ccccc3)ccc12)c1ccccc1`: the growth is 74.7% in test [1]; 90.1% in [2]; 46.3% in [3]; 29.7% in test [4]; 57.6% in test [5]; 40.5% in [6]. Further, the growth in test [7] was 57.1%; in test [8] it was 81.2%; in [9], 51.9%.
Turning to `O=C(Nc1ccc(-n2cc(-c3ccncc3)c(-c3ccc(O)c(Cl)c3)n2)cc1)Nc1cccc(Cl)c1Cl`, the growth in test [1] is 73.7%; in test [2], 79.7%; in test [3], 87.6%; in [4] it was 43%; in [5] it was 16.5%; in test [6], 66.1%. In addition, the growth is 38.9% in test [7], 58.3% in test [8] and 39.1% in test [9].
As to `COc1cc2nc(C(=O)N3CCCCC3)cc(Nc3ccccc3)c2cc1OC`, the growth in [1] was 107%; in test [2], 96.1%; in test [3] it was 96%; in test [4], 102%; in [5] it was 73.3%; in test [6] it was 65.7%. For the same compound, the growth in [7] was 98.1%; in test [8], 95.3%; in [9], 116%.
With `CNCCCOc1c(Br)cc(CCNC(=O)/C(Cc2ccc(OC)c(Br)c2)=N/O)cc1Br`, the growth in [1] was 77.3%; in [2], 70.3%; in [3] it was 67.5%; in test [4], 15.8%; in [5], 40.9%; in test [6], 29.3%. Besides, the results for the growth in test [7], in [8] and in test [9] were 49.7%, 40.6% and -58.6% (active), respectively.
Turning to `Cc1[nH]c2ccc(F)cc2c1CCNC(=O)C1CCN(C(=O)c2ccc(-c3ccccc3)cc2)CC1`, the growth was 57.3% in test [1]; 87% in [2]; 64.4% in test [3]; 51% in [4]; 70.6% in [5]; 41.6% in [6]. Besides, the growth is 39.1% in test [7], 63.3% in test [8] and 36.7% in test [9].
In the case of `CC1=C2C(=C[C@@](C)(CO)[C@@H]2OC(=O)N(C)CCN(C)C(=O)OC(C)(C)C)C(=O)[C@](C)(O)C12CC2`, the growth is 106% in test [1]; 59.7% in [2]; 9.97% (active) in [3]; 3.77% (active) in test [4]; 8.11% (active) in test [5]; 57.7% in test [6]. Further, the growth is 10.4% in test [7], 65.1% in test [8] and 40.1% in [9].
For the compound `CC(C)(C)OC(=O)NCc1cccc(N=C=S)c1`, the growth in [1] is 80.6%; in [2] it was 65.7%; in test [3], 57.8%; in [4], 63.8%; in test [5], -0.561% (active); in test [6], 12.8%. Besides, the growth in test [7] was 69.2%; in test [8], 54.9%; in test [9], 38.5%.
As for `CC(=O)Cc1cccnc1`, the growth is 95.4% in [1]; 102% in test [2]; 108% in test [3]; 105% in test [4]; 102% in test [5]; 96.3% in test [6]. Besides, the growth in test [7] was 101%; in [8], 103%; in test [9], 115%.
